Screening results as filed in PubChem BioAssay.
MARV entry inh: qHTS for inhibitors of binding or entry into cells for Marburg Virus; Marburg virus pseudotyped entry inhibition, cell reporter; Potency, µM (top dose mostly 37.8 µM), inactives show at the highest dose activity change, negative = inhibition, hits mostly inhibitors; hit rate 1.8% among 300,000; calls by dose curve; tested in HEK293 cells; further: potency means the concentration at half of the fitted maximal effect
FMDV antiviral: High Throughput Screening for Foot and Mouth Disease Virus Antivirals; hit rate 1.2% among 410,000; Potency, µM (titrated, usually from 57.9 µM), inactives show at the top dose activity change, negative = inhibition, actives largely listed as inhibitors; FMDV antiviral cell-based qHTS; calls by dose curve; tested in HEK293T cells; further: read-out not given here; potency means the concentration at half of the fitted maximal effect; nearly all actives have a fitted effect of over 45% in size
Lassa entry inh: qHTS for Inhibitors of binding or entry into cells for Lassa Virus. Potency, µM (top dose mostly 37.9 µM), for inactives: at the top dose activity change, negative = inhibition, most hits filed as inhibitors. AID 540256, 2011. Lassa virus pseudotype entry inhibition, cell reporter. hit rate 1.2% among 300,000; calls by dose curve; tested in HEK293 cells; further: potency means the concentration at half of the fitted maximal effect; nearly all actives have a fitted effect of over 50% in size
HCV inhibitor: qHTS Assay for Inhibitors of Hepatitis C Virus (HCV). Huh7.5.1 HCVcc-Cre infection, luciferase reporter, 44 h. Potency, µM (doses to about 41.8 µM), for inactives: at the highest dose activity change, negative = inhibition, actives largely listed as inhibitors. hit rate 3.4% among 340,000. AID 651820, 2012; active means well fitted inhibition curve with a large enough effect; inconclusive means small, poorly fitted or top-dose-only effect, or another doubt; inactive means no such curve, though single readings can be large or run the other way; further: potency means the concentration at half of the fitted maximal effect
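Luciferase read-out (15 sec integration) after a 15 min room-temperature substrate step quantifies HCVcc-Cre infection. Cells, 1,000 per well, had compound added 4 h post-plating, then virus at ~0.5 moi, and were cultured 44 h.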
HCMV antiviral: qHTS Assay for inhibitors of the human cytomegalovirus (HCMV); hit rate 4.5% among 410,000; AID 1259415, 2018; HFF cells, HCMV-luciferase reporter, 72 h; active compounds read low; activity change, negative = inhibition, % at 57.5 µM; in the data active means activity change below about -60%; inconclusive means no clear call, values can overlap the other calls; inactive means above about -39%
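HFF cells seeded 16 h at 37C, treated with compounds, infected with luciferase-reporter HCMV at MOI 1 PFU/cell; luciferase read at 72 h post infection, normalized to buffer-only and Salinomycin controls.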
* marks the source's active call; other numbers are inactive results; [ ] = dose if it differs, or a comment. Shown are actives, neighbours in structure and some others; about 7.9% of the full set was active somewhere. On the % scale 0 is the no-effect control and ±100 the full control effect.

For COc1cc(-c2cc(-c3ccc(O)cc3)nc(N)c2C#N)ccc1O the results were MARV entry inh inconclusive, FMDV antiviral -12.9%, Lassa entry inh inconclusive, HCV inhibitor inconclusive and HCMV antiviral -70.3*.
For O=C(/C(=C/O)N=Nc1ccccc1)c1ccc(Cl)cc1 the results were MARV entry inh inconclusive, FMDV antiviral inconclusive, Lassa entry inh inconclusive, HCV inhibitor inconclusive and HCMV antiviral -37.8.
Screening COc1ccc(C(=O)Nc2ccc3c(c2)CCCN3C(=O)c2cccs2)c(OC)c1 returned FMDV antiviral inconclusive, Lassa entry inh inconclusive, HCV inhibitor -18.3% and HCMV antiviral inconclusive.
Screening COC(=O)c1c(Oc2ccc(C(C)=O)cc2)nnc(-c2ccccc2)c1-c1ccccc1 returned MARV entry inh 6.31µM*, FMDV antiviral inconclusive, Lassa entry inh inconclusive and HCMV antiviral -13.9.
For Brc1ccc2ncnc(NCc3ccco3)c2c1 the results were MARV entry inh inconclusive, FMDV antiviral 14.1µM*, Lassa entry inh inconclusive, HCV inhibitor 25.1µM* and HCMV antiviral -87.1*.
CC1(C)C(=O)CC[C@]2(C)C3C(=O)C=C4[C@H]5C[C@@](C)(C(=O)O)CC[C@]5(C)CC[C@]4(C)[C@]3(C)CC[C@@H]12 (stereo partly specified) was read as FMDV antiviral -16.3%, HCV inhibitor 17.8% and HCMV antiviral 13.5.
Screening COc1ccc(C(=O)Nc2ccc(C)cn2)cc1S(=O)(=O)N1CCCc2ccccc21 returned MARV entry inh -29.9%, FMDV antiviral -23.2%, Lassa entry inh inconclusive, HCV inhibitor 4.47µM* and HCMV antiviral inconclusive.
Screening O=C1Nc2ccccc2C1Cc1ccc(Br)cc1 (stereo unspecified) returned MARV entry inh -2.3%[46.1 µM], FMDV antiviral -8.4%, Lassa entry inh -8.7%[46.1 µM] and HCMV antiviral -29.3.
Cn1c(C(=O)N2CCCC(C(=O)NCc3cccs3)C2)cc2sccc21 (stereo unspecified) was read as MARV entry inh -3.1%, Lassa entry inh 0.0%, HCV inhibitor -15.6% and HCMV antiviral 15.4.
For Cc1c(Cl)cccc1NC(=O)Nc1ccn(C)n1 the results were MARV entry inh inconclusive, FMDV antiviral 13.8%, Lassa entry inh inconclusive, HCV inhibitor -15.2% and HCMV antiviral -28.7.
For COc1ccc(Cl)cc1N(CC(=O)N(C)C)S(=O)(=O)c1ccc(C)c([N+](=O)[O-])c1 the results were FMDV antiviral 93.5%, HCV inhibitor -23.4% and HCMV antiviral -32.6.
For COc1ccc(Cl)cc1C(=O)NNC(=O)CNC(=O)c1ccco1 the results were FMDV antiviral -8.0%, HCV inhibitor 4.9% and HCMV antiviral -99.2*.
Screening Cc1ccc(O)c(-c2cc(-c3cccc(F)c3)n[nH]2)c1 returned MARV entry inh inconclusive, FMDV antiviral 35.9%, Lassa entry inh inconclusive, HCV inhibitor 10µM* and HCMV antiviral 69.0.
COc1cccc(NC(=O)CC2C(=O)NC3CCCCC3N2C(=O)c2ccccc2)c1 (stereo unspecified) was read as MARV entry inh 2.2%[46.1 µM], FMDV antiviral -14.9%, Lassa entry inh -19.4%, HCV inhibitor 14.5% and HCMV antiviral 16.4.
For COc1ccccc1Cn1c(C)c(C(=O)NCc2cccc(C)c2)sc1=O the results were FMDV antiviral -10.4% and HCMV antiviral -60.8*.
Cc1cc(Nc2ccc(Cl)cc2)nc(-c2ccccc2O)n1 was read as FMDV antiviral 19.5%, HCV inhibitor 11.2µM* and HCMV antiviral -31.6.
For COCCn1c(=O)[nH]c2cc(C(=O)NCc3ccccc3Cl)ccc2c1=O the results were MARV entry inh inconclusive, FMDV antiviral -12.5%, Lassa entry inh inconclusive and HCMV antiviral -68.7*.
Screening O=C(Nc1ccc2c(c1)OCCO2)c1cc2ccccc2o1 returned MARV entry inh 3.98µM*, FMDV antiviral -35.0%, Lassa entry inh 7.94µM*, HCV inhibitor 22.4µM* and HCMV antiviral 116.6.
`Cc1cc(C2CCCCC2)n(O)c(=O)c1` gave FMDV antiviral -27.6%, HCV inhibitor inconclusive and HCMV antiviral -77.8*.
`C=CC[C@@H]1C=C[C@H](ON=C[C@@H](C)[C@H](OCc2ccccc2)C(C)C)[C@H](CO)O1` gave MARV entry inh -10.4%[14.2 µM] and Lassa entry inh inconclusive.
Screening CC(C)c1ccc(/C=C/C(=O)Nc2ccc(CN3CCOCC3)cc2)cc1 returned MARV entry inh -1.8%[46.1 µM], FMDV antiviral 28.2µM*, Lassa entry inh inconclusive, HCV inhibitor 2.24µM* and HCMV antiviral inconclusive.
For CC(C)(C)c1cc(CCC(=O)Nc2ccncc2)cc(C(C)(C)C)c1O the results were FMDV antiviral -6.7%, HCV inhibitor inconclusive and HCMV antiviral -63.3*.
`COc1ccc(CCN2CCCC(CN(C)Cc3cccc(OC)c3)C2)cc1` (stereo unspecified) gave MARV entry inh inconclusive, FMDV antiviral -8.4%, Lassa entry inh inconclusive, HCV inhibitor 7.94µM* and HCMV antiviral -17.9.
Screening CCOC(=O)c1c(NC(=O)c2cc(-c3ccc(Cl)s3)nc3ccccc23)sc(C(N)=O)c1C returned MARV entry inh 5.0%, FMDV antiviral -6.3%, Lassa entry inh -0.5%, HCV inhibitor 9.1% and HCMV antiviral -25.4.
`CCn1cc(CCC(=O)NCc2ccccc2OC)c2ccccc21` gave FMDV antiviral 6.9%, Lassa entry inh 2.2%[46.1 µM], HCV inhibitor 10µM* and HCMV antiviral 3.0.
Screening COc1ccc(C(=O)OCC(=O)NCC2CCCO2)c(F)c1 (stereo unspecified) returned FMDV antiviral -9.0%, HCV inhibitor 9.0% and HCMV antiviral -3.3.
For Cc1ccc(S(=O)(=O)Nc2ccc(N(C)C)cc2)cc1 the results were MARV entry inh 0.8%[46.1 µM], FMDV antiviral 6.8%, Lassa entry inh -25.7%, HCV inhibitor -4.3% and HCMV antiviral -23.6.
Screening COc1ccc(-n2cc(CNCCN3CCOC3=O)c(-c3ccccc3Cl)n2)cc1 returned FMDV antiviral -3.5%, HCV inhibitor 5.0% and HCMV antiviral -6.6.
COc1ccc(-c2nc3c(n2O)CCc2c-3no[n+]2[O-])cc1 was read as FMDV antiviral -2.8%, HCV inhibitor 11.4% and HCMV antiviral -68.3*.
Screening COc1cc2ccccc2c2c1CCCC2=O returned MARV entry inh 4.9%, FMDV antiviral -2.0%, Lassa entry inh inconclusive, HCV inhibitor 12.6µM* and HCMV antiviral -5.7.
`CC(=O)OC[C@H]1O[C@H](CC=NO[C@@H](C)CN2CCCc3nc(C)c(C)cc32)C=C[C@@H]1OC(C)=O` gave MARV entry inh 9.1%[14.2 µM].
Screening COc1ccc(OC)c(NC(=O)CCNC(=O)N2CC(=O)Nc3ccccc32)c1 returned FMDV antiviral -2.1% and HCMV antiviral -3.8.
For CC(C)c1ccc(NC(=S)N2CCCC(c3ccc(F)cc3)=N2)cc1 the results were MARV entry inh 2.51µM*, FMDV antiviral -10.5%, Lassa entry inh -23.9%[46.1 µM], HCV inhibitor 7.5% and HCMV antiviral -22.4.
For O=C(Nc1ccccc1-c1nnc(SCc2ccc(Cl)cc2)o1)c1ccccc1 the results were MARV entry inh inconclusive, FMDV antiviral -2.7%, Lassa entry inh -4.0%, HCV inhibitor 17.8% and HCMV antiviral -3.9.
